Sampled rows, rich in hits. Any-hit rate of the full collection: about 1.5%.
DUSP3 inh: DUSP3 (human) phosphatase inhibition | P51452 | AID 1654 | 290,000 tested, 0.52% active | inhibition, % at 13.3 µM | recombinant VHR phosphatase, pNPP absorbance; in the data active means inhibition above about 50%
Target sequence (P51452 whole entry, looked up): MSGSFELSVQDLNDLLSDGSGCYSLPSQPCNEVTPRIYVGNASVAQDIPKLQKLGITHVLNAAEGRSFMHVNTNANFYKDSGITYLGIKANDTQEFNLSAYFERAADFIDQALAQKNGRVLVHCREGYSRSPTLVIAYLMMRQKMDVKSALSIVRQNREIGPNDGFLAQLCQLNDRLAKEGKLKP
RN4220 kill: kills Staphylococcus aureus RN4220. S. aureus RN4220 growth, OD600, 16 h. inhibition, % (no concentration beside the values). 330,000 tested, 0.33% active. AID 1259311; in the data active means inhibition above about 85%;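 further: plate controls were untreated cells for no effect and reference antibiotic for full effect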
Sa ugtP lethal: compounds lethal to S. aureus RN4220 ugtP deletion mutant. OD600 growth, 16 h. 330,000 tested, 0.54% active. AID 1259309. growth inhibition, % (test concentration not listed); in the data active means growth inhibition above about 68%;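 further: plate controls were untreated wells for no effect and antibiotic for full effect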
SSB-PriA inh: K. pneumoniae PriA-SSBct interaction inhibition | AlphaScreen SSBct-PriA binding, biotinylated peptide | inhibition, % at 33 µM | AID 1272365 | 430,000 tested, 0.6% active; in the data active means inhibition mostly above about 37%, no sharp cut-off; inactive means mostly below about 20%;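 further: plate controls were negative control peptide for no effect and reference peptide for full effect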
CCHF vOTU inh-1: blocks the CCHF virus ovarian tumor domain protease; 370,000 tested, 0.55% active; inhibition, % at 11.5 µM; CCHFV vOTU protease, Pep-AMC fluorescence; AID 651958; further: 0% = vehicle wells with enzyme and 100% = no enzyme wells
CCHF vOTU inh-2: confirmation of CCHF virus vOTU protease inhibitors | AID 686976 | 1,900 tested, 17% active | Recombinant CCHFV vOTU, Pep-AMC fluorescence | inhibition, % at 11.5 µM | shares compounds with CCHF vOTU inh-1
Starred values were filed as active, the others as inactive; · = no result shown. Unless noted, no stated cut-off is given here; in the data, active means inhibition above about 30%; inactive means the rest.

SMILES | DUSP3 inh | RN4220 kill | Sa ugtP lethal | SSB-PriA inh | CCHF vOTU inh-1 | CCHF vOTU inh-2
CCOC(=O)c1nn(-c2ccc(C(F)(F)F)cc2)c(=O)c2c(NC(=O)c3cccs3)scc12 | · | · | · | -12.0 | · | ·
Cc1ccc(NC(=O)c2sccc2SCc2cccc(C(F)(F)F)c2)cc1 | 12.3 | -1.7 | -7.3 | -59.7 | 40.2* | -1.1
COc1ccc(S(=O)(=O)Nc2cc(Sc3ncn[nH]3)c(O)c3ccccc23)cc1 | 41.4 | · | · | · | 106.5* | 99.2*
O=C(CNCc1cccs1)NC12CC3CC(CC(C3)C1)C2 | 29.7 | -2.0 | 4.7 | -6.1 | -12.2 | ·
COc1cccc(NC2=C(NCCO)C(=O)c3ccccc3C2=O)c1 | -18.5 | 26.0 | 11.1 | 62.1 | 34.6* | -2.3
CC1(C)COc2cc(NC(=O)Cc3ccc(F)cc3)ccc2NC1=O | · | · | · | 19.0 | · | ·
Cc1nc(-c2ccc(N3CCN(C(=O)c4cc(-c5ccc(F)cc5)nn4C)CC3)nc2)no1 | · | · | · | -4.0 | · | ·
O=C(CCc1ccccc1)Nc1cccnc1 | 17.2 | 2.6 | 0.8 | -0.6 | -12.4 | ·
Cc1ccc(Cn2nc(C)c(NC(=O)C3CC3)c2C)cc1 | 4.3 | -2.4 | -9.2 | 3.0 | 6.8 | ·
O=C1OCCN1/N=C/c1ccc([N+](=O)[O-])o1 | -6.8 | · | · | · | 34.8* | 0.4
NC(=O)[C@@H]1COc2ccccc2O1 | · | · | · | -8.0 | · | ·
CCOC(=O)c1c(C)[nH]c(C(=O)CN(C)CC(=O)Nc2ccccc2C(F)(F)F)c1C | · | -0.2 | -2.0 | 6.3 | 30.8* | 0.5
O=C(O)CC/C(=C\c1ccc(N2CCCC2)c([N+](=O)[O-])c1)c1nc2ccccc2s1 | 14.7 | 24.3 | 25.0 | 13.9 | 33.5* | 9.5
Nc1c(C(=O)NCCCc2ccccc2)c2nc3ccccc3nc2n1Cc1cccs1 | 27.1 | -4.0 | 12.2 | 4.7 | 109.2* | -6.1
CC1CCc2sc(C(=O)N(C)CC(=O)Nc3cccc(F)c3)cc2C1 (stereo not given) | 12.5 | -2.8 | 2.8 | -8.4 | 29.8* | -5.3
O=C(CSc1ccc(NC(=O)c2cccs2)nn1)Nc1ccc(F)c(F)c1 | · | · | · | -23.0 | · | ·
CN(C)CCCNC(=O)c1ccccn1 | 11.9 | 1.0 | 0.6 | 1.2 | -1.2 | ·
COc1ccc(CNC(=O)NC[C@H](O)c2csc3ccccc23)cc1OC | · | · | · | -8.0 | · | ·
CC(N)C(=O)Nc1nc(-c2ccccn2)cs1 (stereo not given) | · | · | · | 59.1 | · | ·
CCOC(=O)N(CC)c1ccc(C(O)(C(=O)OCC)C(F)(F)F)cc1 (stereo not given) | 15.4 | 0.4 | 0.6 | -3.2 | 30.6* | -11.6
O=C(O)CSc1cc(NS(=O)(=O)c2ccc(Cl)cc2)c2ccccc2c1O | 41.3 | · | · | -2.1 | 104.0* | 95.3*
Cc1ccc(SCCC(=O)Nc2nnc(-c3ccccn3)o2)cc1 | · | · | · | 10.0 | · | ·
Cc1onc(-c2ccccc2)c1C(=O)N/N=C/c1ccc(O)c([N+](=O)[O-])c1 | 9.2 | · | · | · | 33.0* | -11.3
N#Cc1c(N)n(-c2ccccc2N)c2nc3ccccc3nc12 | -7.7 | 8.7 | 5.1 | -9.0 | 64.8* | 65.0*
CCCCCCCCCCCCN1[C@@H](CC(=O)O)c2cc(F)ccc2S1(=O)=O | · | · | · | 8.2 | 31.8* | 42.2*
SMILES | DUSP3 inh | RN4220 kill | Sa ugtP lethal | SSB-PriA inh | CCHF vOTU inh-1 | CCHF vOTU inh-2
CCOC(=O)C1=CC[C@@H](c2cc3cc(OC)ccc3n2C)N(S(=O)(=O)c2ccc(C)cc2)[C@H]1C(=O)OCC | · | · | · | 3.3 | -5.3 | ·
COc1ccc(NC(=O)c2ccc3c(c2)OCO3)cc1 | 3.6 | 1.8 | 3.8 | -12.2 | -3.6 | ·
CCN1C(=O)[C@H]2[C@@H](c3ccc(OC)cc3)N[C@]3(CCCN(Cc4cccn4C)C3=O)[C@H]2C1=O | · | · | · | · | 30.5* | -1.8
Nc1nc(-c2ccccn2)ns1 | · | · | · | 19.4 | · | ·
COc1cccc(-c2sc3ccc(OC)cc3c2-c2ccc(C(N)=O)cc2)c1 | · | 2.3 | 7.1 | -10.6 | 0.1 | ·
CCOC(=O)C1=CCC(c2cc3ccc(OC)cc3n2C(=O)OC(C)(C)C)NC1 (stereo not given) | · | · | · | · | 34.4* | -5.5
O=C(Nc1ccccc1)OC1CCCC(NC(=O)c2cnccn2)C1 (stereo not given) | · | · | · | -6.0 | · | ·
CN1CCCC(C(=O)c2ccccc2)C1 (stereo not given) | 4.9 | 1.9 | 6.2 | -12.6 | 7.4 | ·
O=C1c2ccccc2C(=O)c2[nH]c(=O)[nH]c21 | 22.2 | 43.8 | 23.0 | 0.5 | 79.3* | 75.1*
CCOc1cc(/C=N/Nc2nnc(C)n2N)ccc1OC(C)=O | -12.9 | · | · | · | 85.7* | -13.0
O=C(NCCCS(=O)(=O)N1CCN(c2ccccc2)CC1)c1n[nH]c2ccccc12 | · | · | · | -8.0 | · | ·
COc1cc(NC(C)CCCN)c2ncccc2c1Oc1ccccc1 (stereo not given) | -1.2 | 3.0 | -20.7 | 16.1 | 29.9* | -3.0
O=C(c1ccsc1)N1CC(c2nc(-c3ccco3)no2)C1 | · | · | · | -10.0 | · | ·
O=c1cc(-c2ccccc2)c2cc(Br)ccc2[nH]1 | · | · | · | -3.0 | · | ·
COc1ccc(NC2=C(NCCO)C(=O)c3ccccc3C2=O)cc1 | 10.5 | 16.1 | 0.9 | 23.5 | 87.5* | 57.0*
Cc1cccc(NC2=C(NCCO)C(=O)c3ccccc3C2=O)c1 | -1.8 | 19.1 | 5.3 | 73.9 | 53.8* | 15.7
COc1ccccc1-c1cc2c(SCC(=O)Nc3ccc(Cl)cc3)nccn2n1 | · | · | · | -6.0 | · | ·
COC(=O)/C(C#N)=C/c1ccc(-c2ccc(OC)cc2)o1 | · | · | · | -11.0 | · | ·
O=C(NCC(=O)N1CCOC(c2ccccc2)C1)c1ccc(C(F)(F)F)cc1 (stereo not given) | · | · | · | -6.0 | · | ·
CCc1ccc([C@@H]2CC(=O)[C@@H]3CN(S(=O)(=O)c4ccc(Cl)cc4)[C@H](c4ccc(C)cc4)C[C@@H]3N2S(=O)(=O)c2ccc(C)cc2)cc1 | · | · | · | · | 34.6* | -5.4
O=C(CCc1ccccc1)N1CCN(Cc2nncn2C2CCCCC2)CC1 | · | · | · | -4.0 | · | ·
CC1CCC(NC(=O)C(NS(=O)(=O)c2cccc3nsnc23)C(C)C)CC1 (stereo not given) | 10.7 | 3.8 | 6.0 | 11.8 | 30.6* | -10.7
COc1ccc(NC(=O)CSc2n[nH]c(-c3ccccc3)n2)cc1 | · | · | · | 30.8 | · | ·
Cc1cnc(C=NNC(N)=S)c2cccc(N)c12 | · | · | · | 14.4 | 44.6* | 73.2*
CC1C/C(=C\c2ccccc2[N+](=O)[O-])c2nc3ccccc3c(C(=O)O)c2C1 (stereo not given) | 25.9 | 3.8 | 14.8 | -6.2 | 32.5* | -10.4
SMILES | DUSP3 inh | RN4220 kill | Sa ugtP lethal | SSB-PriA inh | CCHF vOTU inh-1 | CCHF vOTU inh-2
CC1OC(CC(=O)O)CC2=C1C(=O)c1c(O)cccc1C2=O (stereo not given) | · | · | · | 2.6 | 92.9* | 98.2*
CC(=O)NC(=S)Nc1sc2c(c1C#N)CCCCC2 | 9.1 | 5.8 | 2.1 | 20.6 | -7.0 | ·
CCCNC1=C(N(C(C)=O)c2cccc(F)c2)C(=O)c2ccccc2C1=O | -11.0 | 21.5 | 19.8 | 16.7 | 70.0* | 46.0*
COc1ccc(C2NC(=O)NC(C)=C2C(=O)OC2CCCCC2)cc1 (stereo not given) | · | · | · | · | 42.2* | -3.6
COc1ccc2ccccc2c1C1CC(=O)N2CN(C)CSC2=C1C#N (stereo not given) | 18.9 | 8.8 | -0.2 | -3.4 | 78.5* | 56.1*
O=[N+]([O-])c1ccc(N/N=C/c2c[nH]c3ccccc23)c(S(=O)(=O)Nc2ccc(Cl)cc2)c1 | 2.0 | · | · | · | 2.8 | ·
O=C(Cc1c(F)cccc1Cl)NCC1CCN(S(=O)(=O)c2cccnc2)CC1 | · | · | · | 11.0 | · | ·
